Test results taken from PubChem BioAssay (EPA / NIEHS).
Inconclusive results are not listed. Calls of active or inactive are those of the source. How the source made its calls: active means hit-call score of the fitted dose curve at least 0.9, where 1 is the maximum; inconclusive means response in the unintended direction; inactive means score below 0.9.

Each compound was assayed against human Protein Tyrosine Phosphatase Receptor Type M (PTPRM), PTPRM (gene 5797) (UniProt P28827) (assay: NVS_ENZ_hPTPRM: NovaScreen (NVS) Enzymatic Assay for human Protein Tyrosine Phosphatase Receptor Type M (PTPRM) (AID 2283215)).
Method in brief: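 Read-out is fluorescence after electrophoretic separation of substrate and product, taken 1.33 h post-dosing with recombinant enzyme. Compounds screened at 25 uM in duplicate, then concentration series for actives; activity as signal loss relative to DMSO.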

SMILES	AC50	outcome
CC(C)O.CC(C)O.OCCN(CCO)CCO.OCCN(CCO)CCO.[Ti]	0.119 µM (active)	
CCCCCCCCCCCCc1cccc(S(=O)(=O)O)c1	14.4 µM (active)	
Clc1cccc(Cl)c1Cl		inactive

The compounds below were run against human Raf-1 Proto-Oncogene, serine/threonine Kinase (RAF1), RAF1 (gene 5894) (UniProt P04049) (assay: NVS_ENZ_hRAF1: NovaScreen (NVS) Enzymatic Assay for human Raf-1 Proto-Oncogene, serine/threonine Kinase (RAF1) (AID 2283216)).
Protocol: (§1) NVS_ENZ_hRAF1 is a biochemical, single-readout assay that uses extracted gene-proteins in a cell-free assay. Measurements were taken 1 hour after chemical dosing in a 384-well plate.NVS_ENZ_hRAF1 is one of one assay component(s) measured or calculated from the NVS_ENZ_hRAF1 assay. It is designed to make measurements of enzyme activity, a form of enzyme reporter, as detected with fluorescence intensity signals by Fluorescence and electrophoretic mobility shift technology.Data from the assay component NVS_ENZ_hRAF1 was analyzed into 1 assay endpoint. This assay endpoint, NVS_ENZ_hRAF1, was analyzed in the positive analysis fitting direction relative to DMSO as the negative control and baseline of activity. Using a type of enzyme reporter, loss-of-signal activity can be used to understand changes in the enzymatic activity as they relate to the gene RAF1. Furthermore, this assay endpoint can be referred to as a primary readout, because this assay has produced multiple assay endpoints where this one serves a enzymatic activity function. To generalize the intended target to other relatable targets, this assay endpoint is annotated to the kinase intended target family, where the subfamily is serine/threonine kinase.
(§2) Binding assays used specific radioligands (tritiated, iodinated) with non-radioactive competitive displacement ligands in agonist or antagonist protocols (as indicated) and various reference compounds and inhibitors to titrate specific binding to receptors and transporters. Most enzyme assays (CYPs, kinases, phosphatases, proteases, HDACs) used recombinant protein and specific substrates (fluorescence mostly, some colorimetric and radioactive) and inhibitors, followed by a biochemical separation of substrate and product. All assays for the biochemical HTS were initially run in duplicate at a single concentration (10 uM for CYP450 assays and 25 uM for all others). Assay-chemical combinations meeting a pre-defined threshold (e.g., 30% inhibition and other criteria defined below) were then run in singleton concentration-response format with maximum concentration of 20 uM for CYPs and 50 uM for all others. Each assay was run with positive and negative controls, and concurrent controls on every plate. The follow-up (secondary) screen tested active chemical-pairs in concentration series, as well as a few additional assays not tested in the primary screen, some selected negative inactives, and several cases re-run in the concentration series for confirmatory purposes.

human Raf-1 Proto-Oncogene, serine/threonine Kinase (RAF1), RAF1 (gene 5894), sequence (P04049 whole entry, looked up): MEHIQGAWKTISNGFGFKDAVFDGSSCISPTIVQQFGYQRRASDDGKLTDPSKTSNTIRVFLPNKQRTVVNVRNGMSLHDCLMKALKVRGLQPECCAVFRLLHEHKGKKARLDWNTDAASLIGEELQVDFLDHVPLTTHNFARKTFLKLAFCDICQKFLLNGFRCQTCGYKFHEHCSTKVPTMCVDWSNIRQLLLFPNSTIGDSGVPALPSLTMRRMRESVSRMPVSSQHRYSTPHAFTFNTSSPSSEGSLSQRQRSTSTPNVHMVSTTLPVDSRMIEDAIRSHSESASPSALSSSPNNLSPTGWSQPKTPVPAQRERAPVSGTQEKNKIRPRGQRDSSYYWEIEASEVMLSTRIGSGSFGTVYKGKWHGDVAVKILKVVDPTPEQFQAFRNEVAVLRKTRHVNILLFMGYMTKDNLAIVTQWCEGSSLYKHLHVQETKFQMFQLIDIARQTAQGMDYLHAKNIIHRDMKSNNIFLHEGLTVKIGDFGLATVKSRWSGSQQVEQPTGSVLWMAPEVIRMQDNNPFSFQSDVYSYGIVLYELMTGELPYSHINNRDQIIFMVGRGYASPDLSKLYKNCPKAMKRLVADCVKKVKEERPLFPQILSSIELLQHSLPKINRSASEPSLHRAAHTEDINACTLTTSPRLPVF

SMILES	outcome	AC50
O=C(N[C@H]1CN2CCC1CC2)c1ccc2c(c1)OCCO2	inactive	
Oc1cc(Cl)c(Cl)cc1Cl	inactive	
CC(C)O.CC(C)O.OCCN(CCO)CCO.OCCN(CCO)CCO.[Ti]	inactive	
CCCCCCCCCCCCOS(=O)(=O)O		25 µM (active)
CCCCCCCCCCCCc1cccc(S(=O)(=O)O)c1		28.8 µM (active)
Clc1cccc(Cl)c1Cl	inactive	
O=C(O)CC(O)(CC(=O)O)C(=O)O	inactive	

Each compound was assayed against human Sirtuin 1 (SIRT1), SIRT1 (gene 23411) (UniProt Q96EB6) (assay: NVS_ENZ_hSIRT1: NovaScreen (NVS) Enzymatic Assay for human Sirtuin 1 (SIRT1) (AID 2283219)).
Method in brief: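 Cell-free recombinant SIRT1 with a fluorescent substrate; substrate and product separated by electrophoretic mobility shift and read by fluorescence intensity, 1 h after dosing. Primary screen at 25 uM in duplicate; hits re-run in concentration-response up to 50 uM, relative to DMSO.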

human Sirtuin 1 (SIRT1), SIRT1 (gene 23411), sequence (Q96EB6 whole entry, looked up): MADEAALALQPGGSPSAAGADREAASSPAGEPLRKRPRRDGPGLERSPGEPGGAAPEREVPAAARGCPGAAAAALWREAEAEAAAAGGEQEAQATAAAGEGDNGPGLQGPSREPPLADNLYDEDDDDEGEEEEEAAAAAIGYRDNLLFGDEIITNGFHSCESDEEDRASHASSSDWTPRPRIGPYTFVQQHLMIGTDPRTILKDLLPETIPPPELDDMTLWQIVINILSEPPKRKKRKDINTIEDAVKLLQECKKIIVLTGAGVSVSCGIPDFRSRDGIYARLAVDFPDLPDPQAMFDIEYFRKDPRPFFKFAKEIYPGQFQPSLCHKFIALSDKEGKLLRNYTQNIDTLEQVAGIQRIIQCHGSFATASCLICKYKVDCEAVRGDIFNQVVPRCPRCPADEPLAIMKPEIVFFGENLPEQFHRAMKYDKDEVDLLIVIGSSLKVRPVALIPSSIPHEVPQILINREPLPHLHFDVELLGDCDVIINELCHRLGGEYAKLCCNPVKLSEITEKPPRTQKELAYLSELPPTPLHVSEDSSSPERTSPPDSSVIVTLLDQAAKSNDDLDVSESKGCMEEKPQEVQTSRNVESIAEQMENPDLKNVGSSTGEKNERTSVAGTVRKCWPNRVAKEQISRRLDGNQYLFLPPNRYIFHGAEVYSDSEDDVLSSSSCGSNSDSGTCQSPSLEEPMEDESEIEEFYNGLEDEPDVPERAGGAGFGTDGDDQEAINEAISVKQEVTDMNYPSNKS

SMILES	outcome	AC50
OCCN(CCO)CCO	inactive	
Clc1cccc(Cl)c1Cl	inactive	
COc1ccccc1N		25.4 µM (active)

What follows are compounds tested against human Tyrosine Protein Kinase Receptor Tie-2 (Tie2), TEK (gene 7010) (UniProt Q02763) (assay: NVS_ENZ_hTie2: NovaScreen (NVS) Enzymatic Assay for human Tyrosine Protein Kinase Receptor Tie-2 (Tie2) (AID 2283225)).
Protocol: as §1, with “NVS_ENZ_hTie2” for “NVS_ENZ_hRAF1”, “plate.NVS_ENZ_hTie2” for “plate.NVS_ENZ_hRAF1”, “NVS_ENZ_hTie2,” for “NVS_ENZ_hRAF1,”, “TEK.” for “RAF1.”, “receptor tyrosine” for “serine/threonine”
as §2

human Tyrosine Protein Kinase Receptor Tie-2 (Tie2), TEK (gene 7010), sequence (Q02763 whole entry, looked up): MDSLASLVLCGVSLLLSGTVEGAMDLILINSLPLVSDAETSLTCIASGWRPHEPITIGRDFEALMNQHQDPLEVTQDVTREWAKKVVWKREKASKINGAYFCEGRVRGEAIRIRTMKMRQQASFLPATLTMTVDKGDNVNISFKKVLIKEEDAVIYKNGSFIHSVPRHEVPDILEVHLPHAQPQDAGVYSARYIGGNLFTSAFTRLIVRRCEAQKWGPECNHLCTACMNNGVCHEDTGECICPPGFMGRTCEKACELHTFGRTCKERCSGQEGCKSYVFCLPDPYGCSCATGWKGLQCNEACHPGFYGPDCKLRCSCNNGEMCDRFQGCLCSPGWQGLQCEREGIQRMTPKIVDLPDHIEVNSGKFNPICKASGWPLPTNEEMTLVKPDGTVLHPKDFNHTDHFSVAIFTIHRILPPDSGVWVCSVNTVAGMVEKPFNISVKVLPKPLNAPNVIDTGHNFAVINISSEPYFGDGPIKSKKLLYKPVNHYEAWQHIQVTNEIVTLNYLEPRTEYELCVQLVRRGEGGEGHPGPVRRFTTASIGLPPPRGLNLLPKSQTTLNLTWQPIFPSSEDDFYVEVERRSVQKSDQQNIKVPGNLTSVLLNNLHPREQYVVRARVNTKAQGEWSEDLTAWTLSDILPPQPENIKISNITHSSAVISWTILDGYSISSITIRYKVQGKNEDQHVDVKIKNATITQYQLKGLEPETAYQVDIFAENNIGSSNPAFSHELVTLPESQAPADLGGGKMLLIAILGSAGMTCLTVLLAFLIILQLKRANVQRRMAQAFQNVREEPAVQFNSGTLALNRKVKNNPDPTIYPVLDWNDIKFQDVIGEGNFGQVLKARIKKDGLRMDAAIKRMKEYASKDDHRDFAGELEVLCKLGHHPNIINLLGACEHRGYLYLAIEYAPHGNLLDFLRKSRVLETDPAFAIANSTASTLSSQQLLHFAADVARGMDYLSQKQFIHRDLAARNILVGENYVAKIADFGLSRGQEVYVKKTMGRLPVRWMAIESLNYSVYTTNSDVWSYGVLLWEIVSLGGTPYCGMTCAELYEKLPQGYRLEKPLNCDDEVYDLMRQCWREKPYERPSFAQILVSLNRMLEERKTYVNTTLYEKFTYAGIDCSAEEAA

SMILES	outcome	AC50
O=C(N[C@H]1CN2CCC1CC2)c1ccc2c(c1)OCCO2	inactive	
O=C1c2ccccc2C(=O)C1C(=O)C(c1ccccc1)c1ccc(Cl)cc1 (stereo not given)		2.26 µM (active)
CC(C)O.CC(C)O.OCCN(CCO)CCO.OCCN(CCO)CCO.[Ti]		3.53 µM (active)
COc1nn(C(=O)NS(=O)(=O)c2ccccc2OC(F)(F)F)c(=O)n1C		24.5 µM (active)
CCCCCCCCCCCCOS(=O)(=O)O		26.9 µM (active)
CCCCCCCCCCCCc1cccc(S(=O)(=O)O)c1		12.4 µM (active)
Clc1cccc(Cl)c1Cl	inactive	
N#Cc1cccnc1	inactive	

The compounds below were run against human Vascular Endothelial Growth Factor Receptor 1 (VEGFR1), FLT1 (gene 2321) (UniProt P17948) (assay: NVS_ENZ_hVEGFR1: NovaScreen (NVS) Enzymatic Assay for human Vascular Endothelial Growth Factor Receptor 1 (VEGFR1) (AID 2283226)).
Method in brief: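 Kinase activity of recombinant human VEGFR1 was read by fluorescence after electrophoretic separation of product from substrate, 1 h post-dosing; initial duplicate single-point testing at 25 uM, followed by concentration-series follow-up, with DMSO as baseline.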

human Vascular Endothelial Growth Factor Receptor 1 (VEGFR1), FLT1 (gene 2321), sequence (P17948 whole entry, looked up): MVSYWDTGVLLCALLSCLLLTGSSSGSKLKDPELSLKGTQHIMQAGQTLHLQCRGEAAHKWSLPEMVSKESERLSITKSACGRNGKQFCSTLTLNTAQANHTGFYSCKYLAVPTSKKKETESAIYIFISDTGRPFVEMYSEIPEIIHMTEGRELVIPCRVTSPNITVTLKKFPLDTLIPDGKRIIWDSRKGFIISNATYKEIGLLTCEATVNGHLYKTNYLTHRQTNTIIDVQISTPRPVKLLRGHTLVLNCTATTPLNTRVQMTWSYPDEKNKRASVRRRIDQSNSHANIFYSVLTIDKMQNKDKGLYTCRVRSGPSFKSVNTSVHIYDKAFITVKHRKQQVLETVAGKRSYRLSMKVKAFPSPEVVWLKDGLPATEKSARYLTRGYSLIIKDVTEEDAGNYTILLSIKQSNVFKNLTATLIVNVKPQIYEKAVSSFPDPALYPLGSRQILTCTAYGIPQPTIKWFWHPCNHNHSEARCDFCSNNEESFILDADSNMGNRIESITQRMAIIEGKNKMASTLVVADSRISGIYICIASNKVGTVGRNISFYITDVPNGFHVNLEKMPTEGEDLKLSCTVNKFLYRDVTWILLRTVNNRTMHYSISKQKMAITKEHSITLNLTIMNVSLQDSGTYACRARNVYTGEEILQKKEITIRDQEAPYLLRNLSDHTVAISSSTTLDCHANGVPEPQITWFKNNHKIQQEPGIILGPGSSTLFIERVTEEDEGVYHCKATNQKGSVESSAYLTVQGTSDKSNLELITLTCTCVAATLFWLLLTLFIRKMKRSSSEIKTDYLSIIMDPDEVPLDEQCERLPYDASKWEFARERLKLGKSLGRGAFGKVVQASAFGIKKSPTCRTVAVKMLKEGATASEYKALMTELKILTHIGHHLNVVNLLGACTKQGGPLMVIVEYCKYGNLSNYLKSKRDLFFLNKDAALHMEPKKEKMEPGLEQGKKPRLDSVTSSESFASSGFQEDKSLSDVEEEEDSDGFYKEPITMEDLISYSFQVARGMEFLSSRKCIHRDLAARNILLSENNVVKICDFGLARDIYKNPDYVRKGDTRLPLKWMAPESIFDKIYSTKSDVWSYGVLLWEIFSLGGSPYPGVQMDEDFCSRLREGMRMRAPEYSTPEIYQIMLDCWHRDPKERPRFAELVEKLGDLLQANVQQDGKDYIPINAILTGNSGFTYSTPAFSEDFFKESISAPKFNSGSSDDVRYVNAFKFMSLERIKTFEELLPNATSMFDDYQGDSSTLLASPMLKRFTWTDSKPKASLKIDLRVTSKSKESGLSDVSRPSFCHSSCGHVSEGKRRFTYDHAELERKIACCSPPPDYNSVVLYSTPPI

SMILES	outcome	AC50
O=C(N[C@H]1CN2CCC1CC2)c1ccc2c(c1)OCCO2	inactive	
Nc1c(Oc2ccccc2)cc(O)c2c1C(=O)c1ccccc1C2=O		0.898 µM (active)
C=C(C)C(=O)OCC(CC)CCCC (stereo not given)	inactive	
CCCCCCCCCCCCc1cccc(S(=O)(=O)O)c1		22.9 µM (active)
Clc1cccc(Cl)c1Cl	inactive	
N#Cc1cccnc1	inactive	
O=c1oc2ccccc2c(O)c1C(CC(O)c1ccc(-c2ccc(Br)cc2)cc1)c1ccccc1 (stereo not given)		16.9 µM (active)

What follows are compounds tested against human Vascular Endothelial Growth Factor Receptor 3 (VEGFR3), FLT4 (gene 2324) (UniProt P35916) (assay: NVS_ENZ_hVEGFR3: NovaScreen (NVS) Enzymatic Assay for human Vascular Endothelial Growth Factor Receptor 3 (VEGFR3) (AID 2283229)).
Method in brief: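 Chemicals first run in duplicate at 25 uM, with actives re-tested in concentration series to a top of 50 uM. Recombinant VEGFR3 activity measured after 1 h via fluorescence with mobility-shift product separation; inhibition fitted relative to DMSO.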

SMILES	outcome	AC50
O=C(N[C@H]1CN2CCC1CC2)c1ccc2c(c1)OCCO2	inactive	
O=C1c2ccccc2C(=O)C1C(=O)C(c1ccccc1)c1ccc(Cl)cc1 (stereo not given)		2.4 µM (active)
CC(C)O.CC(C)O.OCCN(CCO)CCO.OCCN(CCO)CCO.[Ti]		21.8 µM (active)
COc1nn(C(=O)NS(=O)(=O)c2ccccc2OC(F)(F)F)c(=O)n1C		11.4 µM (active)
CCCCCCCCCCCCc1cccc(S(=O)(=O)O)c1		10.7 µM (active)

The compounds below were run against human Vascular Endothelial Growth Factor Receptor 2 (VEGFR2), KDR (gene 3791) (UniProt P35968) (assay: NVS_ENZ_hVEGFR2: NovaScreen (NVS) Enzymatic Assay for human Vascular Endothelial Growth Factor Receptor 2 (VEGFR2) (AID 2283230)).
Method in brief: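 Cell-free recombinant VEGFR2 kinase, fluorescent substrate with electrophoretic mobility-shift separation; read 1 h after dosing. Screened at 25 uM in duplicate, hits to concentration-response up to 50 uM; loss-of-signal versus DMSO.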

SMILES	outcome	AC50
O=C(N[C@H]1CN2CCC1CC2)c1ccc2c(c1)OCCO2	inactive	
O=C(CBr)c1ccc(O)cc1	inactive	
OCCN(CCO)CCO	inactive	
Oc1cc(Cl)c(Cl)cc1Cl	inactive	
CC(C)O.CC(C)O.OCCN(CCO)CCO.OCCN(CCO)CCO.[Ti]		6.5 µM (active)
CCCCCCCCCCCCc1cccc(S(=O)(=O)O)c1		9.17 µM (active)
N#Cc1cccnc1	inactive	

Each compound was assayed against rat Acetylcholinesterase (AChE), Ache (gene 83817) (UniProt P37136) (assay: NVS_ENZ_rAChE: NovaScreen (NVS) Enzymatic Assay for rat Acetylcholinesterase (AChE) (AID 2283233)).
Method in brief: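 Compounds first screened at 25 uM in duplicate, then those passing threshold tested in concentration series up to 50 uM, against AChE from rat brain membranes. Enzyme activity read by absorbance at 0.33 h; inhibition scored versus DMSO.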

rat Acetylcholinesterase (AChE), Ache (gene 83817), sequence (P37136 whole entry, looked up): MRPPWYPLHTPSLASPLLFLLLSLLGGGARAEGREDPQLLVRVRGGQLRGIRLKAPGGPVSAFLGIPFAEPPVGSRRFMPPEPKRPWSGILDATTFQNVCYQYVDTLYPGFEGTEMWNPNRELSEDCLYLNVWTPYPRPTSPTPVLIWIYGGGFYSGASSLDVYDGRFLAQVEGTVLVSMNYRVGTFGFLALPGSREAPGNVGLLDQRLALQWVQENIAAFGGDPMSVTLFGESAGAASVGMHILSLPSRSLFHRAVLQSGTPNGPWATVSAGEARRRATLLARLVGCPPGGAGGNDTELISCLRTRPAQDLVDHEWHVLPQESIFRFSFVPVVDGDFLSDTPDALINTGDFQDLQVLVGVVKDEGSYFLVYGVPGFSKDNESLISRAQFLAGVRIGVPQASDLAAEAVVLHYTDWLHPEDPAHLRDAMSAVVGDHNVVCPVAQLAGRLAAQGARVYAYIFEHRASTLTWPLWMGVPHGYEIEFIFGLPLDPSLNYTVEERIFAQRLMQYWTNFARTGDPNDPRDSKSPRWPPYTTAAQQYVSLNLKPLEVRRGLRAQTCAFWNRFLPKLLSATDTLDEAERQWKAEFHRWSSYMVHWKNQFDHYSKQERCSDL

SMILES	AC50
CCOP(=O)(OCC)OC(=CCl)c1ccc(Cl)cc1Cl	6.51 µM (active)
CCOC(=O)C(SP(=S)(OC)OC)c1ccccc1 (stereo not given)	10.2 µM (active)
CCOC(=O)CCN(SN(C)C(=O)Oc1cccc2c1OC(C)(C)C2)C(C)C	1.33 µM (active)

These compounds were tested against sheep Cyclooxygenase-1 (Cox1), PTGS1 (gene 443551) (UniProt P05979) (assay: NVS_ENZ_oCOX1: NovaScreen (NVS) Enzymatic Assay for sheep Cyclooxygenase-1 (Cox1) (AID 2283239);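 further: actives reduce cyclooxygenase activity so potencies are for inhibitors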).
Method in brief: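 Colorimetric enzyme readout using sheep seminal-vesicle cyclooxygenase-1, measured 0.66 h post-dosing. Single-concentration duplicates at 25 uM first, then concentration series for actives, with DMSO as baseline and plate controls.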

sheep Cyclooxygenase-1 (Cox1), PTGS1 (gene 443551), sequence (P05979 whole entry, looked up): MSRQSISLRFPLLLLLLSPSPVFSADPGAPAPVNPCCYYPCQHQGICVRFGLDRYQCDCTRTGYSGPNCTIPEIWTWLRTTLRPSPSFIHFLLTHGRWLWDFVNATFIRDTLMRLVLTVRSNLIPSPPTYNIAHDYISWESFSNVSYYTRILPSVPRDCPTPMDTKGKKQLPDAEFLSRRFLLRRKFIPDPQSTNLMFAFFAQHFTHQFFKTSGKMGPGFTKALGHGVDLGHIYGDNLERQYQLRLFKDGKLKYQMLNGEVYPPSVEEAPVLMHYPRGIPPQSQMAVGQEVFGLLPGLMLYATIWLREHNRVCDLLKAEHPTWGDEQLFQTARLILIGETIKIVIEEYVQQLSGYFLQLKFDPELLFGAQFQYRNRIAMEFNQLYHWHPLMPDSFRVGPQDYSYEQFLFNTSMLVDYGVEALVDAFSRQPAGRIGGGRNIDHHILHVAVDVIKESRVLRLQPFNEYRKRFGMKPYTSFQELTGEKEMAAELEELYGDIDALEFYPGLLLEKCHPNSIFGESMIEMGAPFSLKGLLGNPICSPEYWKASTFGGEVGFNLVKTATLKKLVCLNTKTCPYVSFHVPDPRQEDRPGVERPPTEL

SMILES	outcome	AC50
CC(C)(C)c1ccccc1O	inactive	
CC(C=O)Cc1ccc2c(c1)OCO2 (stereo not given)		25 µM (active)
O=C1c2ccccc2C(=O)C1C(=O)C(c1ccccc1)c1ccc(Cl)cc1 (stereo not given)	inactive	
O=C(O)COc1cc(Cl)c(Cl)cc1Cl	inactive	
Nc1ncn[nH]1	inactive	
CN(C)CCN(C)C	inactive	
N#CCCC(Br)(C#N)CBr (stereo not given)		4.04 µM (active)
COc1ccc(N)cc1		26 µM (active)
[Cl][Sn]([c]1ccccc1)([c]1ccccc1)[c]1ccccc1	inactive	
CCCCCCCCCCCCc1cccc(S(=O)(=O)O)c1		5.06 µM (active)
c1ccc2sc(SNC3CCCCC3)nc2c1	inactive	
COc1ccccc1N		0.146 µM (active)
O=c1oc2ccccc2c(O)c1C(CC(O)c1ccc(-c2ccc(Br)cc2)cc1)c1ccccc1 (stereo not given)		1.31 µM (active)
C=CC(=O)NC(C)(C)CC(C)=O		21.4 µM (active)
O=[N+]([O-])c1cccc2ccccc12	inactive	

The compounds below were run on rat Monoamine Oxidase, MAO-A, Central (MAOAC), gene 29253 (assay: NVS_ENZ_rMAOAC: NovaScreen (NVS) Enzymatic Assay for rat Monoamine Oxidase, MAO-A, Central (MAOAC) (AID 2283243);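 further: potency refers to inhibition seen as signal drop below DMSO baseline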).
Method in brief: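 Scintillation read-out of MAO-A activity in rat brain lysate, 1.5 h post-dosing. Primary single-concentration screen: 25 uM, duplicate; actives re-tested in concentration series. DMSO = negative control/baseline.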

SMILES	AC50	outcome
Oc1cccc(-c2ccccc2)c1	10.9 µM (active)	
OC(Cc1ccccc1Cl)(Cn1cncn1)C1(Cl)CC1 (stereo not given)		inactive
Oc1cc(Cl)c(Cl)cc1Cl	16.5 µM (active)	
O=C1C=CC(=O)c2ccccc21	25 µM (active)	
CCCCCCCCCCCCc1cccc(S(=O)(=O)O)c1	10.6 µM (active)	
Oc1ccc(Cc2ccc(O)cc2)cc1	25 µM (active)	
Oc1c(Cl)cc(Cl)cc1Cl		inactive
